The supplement of paper PMC10849652
Of roughly 8,800 targets only a part is listed; those with a hit were picked by preference. About 0.5% of all pairs of compound and target were hits. Values without a mark were called inactive.

Columns and labels:
Assay in all cases: log2 fold change, soluble protein after heating vs DMSO (PISA); higher = thermal stabilisation; K562 lysate, 10 uM; active = over 0.2 and 3.5 SD of the protein, either way, in both replicates (recomputed)
[1] = compound: CN1CC[C@H](c2c(O)cc(O)c3c(=O)cc(-c4ccccc4Cl)oc23)[C@H](O)C1 [alvocidib]
Procedure, shortened: (§1)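 The values are log-two fold changes in thermal stability compared with solvent controls and come from duplicates. They were obtained by TMTpro 16plex LC-MS/MS, with channel sums equalised, on the supernatant after 21,000xg for 90 min. That supernatant came from crude K562 extract at 1 mg/mL protein treated with 10 μM compound for 30 min, heated for 3 min across 48°C-58°C, pooled and brought to 0.5% NP-40 at 4°C.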

[2] = compound: CN1CCc2c(c3ccccc3n2Cc2ccc(C(=O)NO)cc2)C1 [Tubastatin A]
Procedure, shortened: as §1

[3] = compound: CNC(=O)C1=CC=CC=C1NC2=NC(=NC=C2Cl)NC3=C(C=C(C=C3)N4CCOCC4)OC
Procedure, shortened: as §1

[4] = compound: CNc1nc(-c2ccc3c(N)n[nH]c3c2)cc(N2C[C@@H](C(=O)NC3CCCCC3)CC[C@H]2C)n1
Procedure, shortened: as §1

[5] = compound: C[C@@H](Oc1cc(-c2cnn(C3CCNCC3)c2)cnc1N)c1c(Cl)ccc(F)c1Cl [crizotinib]
Procedure, shortened: as §1

[6] = compound: C[C@H](C1=CC=C(C=C1)C(=O)NC2=C3C=CNC3=NC=C2)N
Procedure, shortened: as §1

[7] = compound: C[C@H](Nc1ncnc2nc[nH]c12)c1cc2cccc(Cl)c2c(=O)n1-c1ccccc1 [duvelisib]
Procedure, shortened: as §1

[8] = compound: Cc1cc(Nc2cc(CN3CCOCC3)c3nc(C)c(Cc4ccc(Cl)cc4F)n3n2)n[nH]1 [gandotinib]
Procedure, shortened: as §1

[9] = compound: Cc1ccc(-n2nc(C(C)(C)C)cc2NC(=O)Nc2ccc(OCCN3CCOCC3)c3ccccc23)cc1 [doramapimod]
Procedure, shortened: as §1

[10] = compound: Cc1cccc(CC(=O)N2CCc3c2ccc(-c2cn(C)c4ncnc(N)c24)c3F)n1
Procedure, shortened: as §1

[11] = compound: COC(=O)N[C@@H](C)CNc1nccc(-c2cn(C(C)C)nc2-c2cc(Cl)cc(NS(C)(=O)=O)c2F)n1 [encorafenib]
Procedure, shortened: as §1

[12] = compound: COC(=O)[C@H](CCSC)NC(=O)C1=C(C=C(C=C1)NC[C@H](CS)N)C2=CC=CC=C2
Procedure, shortened: as §1

[13] = compound: COc1cc(Nc2ncc3c(n2)-c2ccc(Cl)cc2C(c2c(F)cccc2OC)=NC3)ccc1C(=O)O [alisertib]
Procedure, shortened: as §1

[14] = compound: COc1cc2ncnc(Nc3ccc(F)c(Cl)c3)c2cc1OCCCN1CCOCC1 [gefitinib]
Procedure, shortened: as §1

[15] = compound: CS(=O)(=O)N1CCN(Cc2cc3nc(-c4cccc5[nH]ncc45)nc(N4CCOCC4)c3s2)CC1 [pictilisib]
Procedure, shortened: as §1

[16] = compound: Cc1cc(Nc2cc(N3CCN(C)CC3)nc(Sc3ccc(NC(=O)C4CC4)cc3)n2)n[nH]1 [tozasertib]
Procedure, shortened: as §1

[17] = compound: Cc1ccc(NC(=O)c2ccc(CN3CC[C@H](N(C)C)C3)c(C(F)(F)F)c2)cc1Nc1nccc(-c2cncnc2)n1 [bafetinib]
Procedure, shortened: as §1

[18] = compound: COc1cc2nc(-c3cc(F)ccc3O)nc(N[C@@H]3CNC[C@H]3C(C)(C)O)c2cc1OC
Procedure, shortened: as §1

[19] = compound: CS(=O)(=O)CCNCc1ccc(-c2ccc3ncnc(Nc4ccc(OCc5cccc(F)c5)c(Cl)c4)c3c2)o1 [lapatinib]
Procedure, shortened: as §1

[20] = compound: CNC(=O)c1ccc(Nc2ncc(C(F)(F)F)c(NCc3nccnc3N(C)S(C)(=O)=O)n2)cc1 [defactinib]
Procedure, shortened: as §1

UniProt Q8TAE6, sequence (Q8TAE6 whole entry, looked up): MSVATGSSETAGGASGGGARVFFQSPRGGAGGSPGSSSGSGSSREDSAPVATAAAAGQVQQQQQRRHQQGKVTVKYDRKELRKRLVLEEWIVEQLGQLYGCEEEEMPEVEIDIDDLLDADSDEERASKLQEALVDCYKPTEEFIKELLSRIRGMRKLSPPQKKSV
UniProt Q4G0T1, sequence (Q4G0T1 whole entry, looked up): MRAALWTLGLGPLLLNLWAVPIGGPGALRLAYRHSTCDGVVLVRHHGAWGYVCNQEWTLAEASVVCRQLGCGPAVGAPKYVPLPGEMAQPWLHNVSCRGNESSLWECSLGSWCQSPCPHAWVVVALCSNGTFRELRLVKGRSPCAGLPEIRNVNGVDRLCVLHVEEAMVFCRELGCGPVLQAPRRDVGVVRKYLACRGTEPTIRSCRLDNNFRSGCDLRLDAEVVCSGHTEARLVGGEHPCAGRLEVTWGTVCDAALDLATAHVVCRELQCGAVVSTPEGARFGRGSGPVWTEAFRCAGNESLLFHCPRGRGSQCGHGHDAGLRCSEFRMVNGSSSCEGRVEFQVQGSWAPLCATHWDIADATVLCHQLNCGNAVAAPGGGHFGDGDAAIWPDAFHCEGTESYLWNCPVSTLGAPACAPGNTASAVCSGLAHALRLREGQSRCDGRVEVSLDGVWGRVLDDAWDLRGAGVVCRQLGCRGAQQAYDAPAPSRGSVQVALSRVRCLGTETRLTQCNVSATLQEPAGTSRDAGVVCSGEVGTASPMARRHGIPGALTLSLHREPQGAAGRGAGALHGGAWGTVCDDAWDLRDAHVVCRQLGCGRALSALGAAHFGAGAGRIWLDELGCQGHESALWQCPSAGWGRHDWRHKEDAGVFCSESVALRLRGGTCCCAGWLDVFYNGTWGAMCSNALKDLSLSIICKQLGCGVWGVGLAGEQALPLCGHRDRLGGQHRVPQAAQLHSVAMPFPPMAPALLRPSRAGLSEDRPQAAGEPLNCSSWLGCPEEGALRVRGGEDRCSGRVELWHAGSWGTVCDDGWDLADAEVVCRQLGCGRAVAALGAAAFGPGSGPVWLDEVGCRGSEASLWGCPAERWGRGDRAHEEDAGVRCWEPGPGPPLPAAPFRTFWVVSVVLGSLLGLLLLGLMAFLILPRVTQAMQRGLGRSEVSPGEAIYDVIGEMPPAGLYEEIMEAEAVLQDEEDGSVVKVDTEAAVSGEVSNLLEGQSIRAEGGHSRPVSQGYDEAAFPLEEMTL
UniProt P60673, sequence (P60673 whole entry, looked up): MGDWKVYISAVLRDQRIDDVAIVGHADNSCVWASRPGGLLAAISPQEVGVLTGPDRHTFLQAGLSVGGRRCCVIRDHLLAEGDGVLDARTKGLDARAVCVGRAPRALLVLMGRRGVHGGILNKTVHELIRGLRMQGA
UniProt A8CG34, sequence (A8CG34 whole entry, looked up): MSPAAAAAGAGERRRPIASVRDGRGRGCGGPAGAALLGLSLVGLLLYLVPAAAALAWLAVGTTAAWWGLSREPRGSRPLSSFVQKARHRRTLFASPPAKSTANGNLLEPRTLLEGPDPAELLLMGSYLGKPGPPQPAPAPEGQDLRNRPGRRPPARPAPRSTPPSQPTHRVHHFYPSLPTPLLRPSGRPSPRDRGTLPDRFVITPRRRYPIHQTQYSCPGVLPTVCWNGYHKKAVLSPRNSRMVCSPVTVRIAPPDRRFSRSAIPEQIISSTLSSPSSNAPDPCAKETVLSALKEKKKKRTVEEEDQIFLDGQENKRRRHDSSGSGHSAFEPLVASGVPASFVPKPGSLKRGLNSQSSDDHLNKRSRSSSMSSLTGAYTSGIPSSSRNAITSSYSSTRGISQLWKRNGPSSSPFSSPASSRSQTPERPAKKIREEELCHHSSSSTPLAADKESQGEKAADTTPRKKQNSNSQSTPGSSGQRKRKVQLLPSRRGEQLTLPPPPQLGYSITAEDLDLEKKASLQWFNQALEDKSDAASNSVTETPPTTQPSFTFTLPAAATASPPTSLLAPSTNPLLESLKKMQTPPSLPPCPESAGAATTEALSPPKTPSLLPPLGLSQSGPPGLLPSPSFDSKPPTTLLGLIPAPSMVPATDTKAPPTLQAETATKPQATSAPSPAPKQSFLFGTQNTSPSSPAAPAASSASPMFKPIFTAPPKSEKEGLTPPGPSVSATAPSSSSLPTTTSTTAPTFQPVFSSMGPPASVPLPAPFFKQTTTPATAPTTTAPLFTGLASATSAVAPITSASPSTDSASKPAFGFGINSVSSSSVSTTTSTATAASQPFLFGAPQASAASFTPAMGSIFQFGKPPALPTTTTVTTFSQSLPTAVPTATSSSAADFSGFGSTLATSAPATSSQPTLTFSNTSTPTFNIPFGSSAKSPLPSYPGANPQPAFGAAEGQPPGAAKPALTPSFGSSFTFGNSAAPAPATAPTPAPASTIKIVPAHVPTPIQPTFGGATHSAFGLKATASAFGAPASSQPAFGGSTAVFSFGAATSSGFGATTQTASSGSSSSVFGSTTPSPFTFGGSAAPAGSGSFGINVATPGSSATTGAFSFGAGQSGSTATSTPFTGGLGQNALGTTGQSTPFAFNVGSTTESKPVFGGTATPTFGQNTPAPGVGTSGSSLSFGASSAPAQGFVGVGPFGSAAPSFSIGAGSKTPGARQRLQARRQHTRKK
UniProt Q16378, sequence (Q16378 whole entry, looked up): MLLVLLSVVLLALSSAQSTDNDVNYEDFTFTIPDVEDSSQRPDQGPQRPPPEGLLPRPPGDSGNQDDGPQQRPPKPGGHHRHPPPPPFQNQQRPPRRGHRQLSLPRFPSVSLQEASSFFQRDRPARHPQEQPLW
UniProt Q99755, sequence (Q99755 whole entry, looked up): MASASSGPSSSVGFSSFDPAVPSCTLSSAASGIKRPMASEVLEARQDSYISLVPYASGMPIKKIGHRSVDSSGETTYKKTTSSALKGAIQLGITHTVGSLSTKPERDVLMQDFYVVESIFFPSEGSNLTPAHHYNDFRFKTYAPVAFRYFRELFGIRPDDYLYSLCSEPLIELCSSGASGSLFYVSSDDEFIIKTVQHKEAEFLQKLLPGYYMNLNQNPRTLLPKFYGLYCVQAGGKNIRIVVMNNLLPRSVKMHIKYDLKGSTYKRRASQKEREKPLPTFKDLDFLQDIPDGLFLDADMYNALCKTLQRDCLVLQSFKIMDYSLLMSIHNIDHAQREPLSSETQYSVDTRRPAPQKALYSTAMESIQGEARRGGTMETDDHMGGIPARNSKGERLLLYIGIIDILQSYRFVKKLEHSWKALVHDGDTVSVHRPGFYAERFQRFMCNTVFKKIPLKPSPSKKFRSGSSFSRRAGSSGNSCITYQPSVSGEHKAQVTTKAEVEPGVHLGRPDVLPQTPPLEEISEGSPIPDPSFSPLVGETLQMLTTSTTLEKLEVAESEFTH
UniProt Q9UHX1, sequence (Q9UHX1 whole entry, looked up): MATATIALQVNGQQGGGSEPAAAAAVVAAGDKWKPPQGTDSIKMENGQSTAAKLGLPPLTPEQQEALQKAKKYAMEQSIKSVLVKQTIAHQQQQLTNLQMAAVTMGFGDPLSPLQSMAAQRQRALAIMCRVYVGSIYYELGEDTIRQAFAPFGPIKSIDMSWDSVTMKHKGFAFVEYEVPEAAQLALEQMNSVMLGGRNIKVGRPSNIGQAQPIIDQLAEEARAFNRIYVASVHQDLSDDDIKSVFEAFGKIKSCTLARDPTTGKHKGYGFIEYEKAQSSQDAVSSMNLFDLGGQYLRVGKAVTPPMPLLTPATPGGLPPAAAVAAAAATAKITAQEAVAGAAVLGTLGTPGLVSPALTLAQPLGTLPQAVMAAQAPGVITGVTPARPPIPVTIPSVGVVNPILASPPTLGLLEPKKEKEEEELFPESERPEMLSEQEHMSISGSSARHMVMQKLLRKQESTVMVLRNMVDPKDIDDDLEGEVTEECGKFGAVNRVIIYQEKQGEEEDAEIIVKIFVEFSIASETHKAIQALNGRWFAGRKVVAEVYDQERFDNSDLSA
UniProt P41247, sequence (P41247 whole entry, looked up): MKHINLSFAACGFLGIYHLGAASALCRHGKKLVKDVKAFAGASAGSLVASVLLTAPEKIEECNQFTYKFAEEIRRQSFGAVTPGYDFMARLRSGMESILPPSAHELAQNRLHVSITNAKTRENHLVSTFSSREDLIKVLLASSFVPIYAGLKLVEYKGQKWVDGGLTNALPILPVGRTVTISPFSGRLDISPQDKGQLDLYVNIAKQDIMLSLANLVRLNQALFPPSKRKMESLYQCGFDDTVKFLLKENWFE
UniProt Q9BRQ0, sequence (Q9BRQ0 whole entry, looked up): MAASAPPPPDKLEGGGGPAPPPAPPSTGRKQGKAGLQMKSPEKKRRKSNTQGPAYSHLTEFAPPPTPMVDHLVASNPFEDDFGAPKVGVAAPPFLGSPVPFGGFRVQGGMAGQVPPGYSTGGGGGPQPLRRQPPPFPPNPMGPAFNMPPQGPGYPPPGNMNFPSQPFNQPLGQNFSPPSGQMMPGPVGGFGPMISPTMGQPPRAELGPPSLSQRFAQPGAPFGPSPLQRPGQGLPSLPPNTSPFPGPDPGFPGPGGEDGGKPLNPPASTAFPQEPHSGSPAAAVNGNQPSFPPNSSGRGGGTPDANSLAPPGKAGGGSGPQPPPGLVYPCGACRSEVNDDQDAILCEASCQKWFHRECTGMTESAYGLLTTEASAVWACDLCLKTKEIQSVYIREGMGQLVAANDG
UniProt Q9Y570, sequence (Q9Y570 whole entry, looked up): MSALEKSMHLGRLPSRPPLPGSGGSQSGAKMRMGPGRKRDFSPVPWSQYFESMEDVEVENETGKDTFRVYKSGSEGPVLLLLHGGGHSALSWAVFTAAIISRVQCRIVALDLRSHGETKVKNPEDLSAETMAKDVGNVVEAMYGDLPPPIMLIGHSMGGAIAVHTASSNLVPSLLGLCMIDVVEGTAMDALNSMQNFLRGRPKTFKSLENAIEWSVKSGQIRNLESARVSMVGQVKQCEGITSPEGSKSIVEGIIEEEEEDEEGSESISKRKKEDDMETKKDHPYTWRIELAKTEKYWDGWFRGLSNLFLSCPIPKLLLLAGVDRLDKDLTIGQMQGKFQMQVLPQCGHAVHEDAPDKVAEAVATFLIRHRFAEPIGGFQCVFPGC

Row | Target | log2 fold change [1] | log2 fold change [2] | log2 fold change [3] | log2 fold change [4] | log2 fold change [5] | log2 fold change [6] | log2 fold change [7] | log2 fold change [8] | log2 fold change [9] | log2 fold change [10] | log2 fold change [11] | log2 fold change [12] | log2 fold change [13] | log2 fold change [14] | log2 fold change [15] | log2 fold change [16] | log2 fold change [17] | log2 fold change [18] | log2 fold change [19] | log2 fold change [20]
1 | NA (UniProt Q4G0T1) | -0.132 | -0.272 | -0.115 | -0.062 | 0.023 | -0.044 | 0.035 | -0.015 | 0.042 | 0.034 | – | – | – | – | – | – | – | – | – | –
2 | PYGO2 (UniProt Q9BRQ0) | 0.01 | -0.019 | 0.032 | 0.131 | 0.067 | 0.014 | -0.046 | 0.078 | 0.032 | -0.022 | -0.031 | -0.121 | -0.011 | -0.026 | -0.038 | -0.076 | -0.046 | – | – | –
3 | PREP (UniProt H0Y5Y0) | 0.082 | – | – | – | – | -0.304 | – | 0.113 | – | -0.153 | – | – | – | – | – | – | – | 0.03 | -0.029 | –
4 | PDE4DIP (UniProt E9PS60) | -0.111 | – | -0.02 | -0.089 | -0.034 | -0.688 (active) | -0.077 | 0.233 | 0.075 | 0.147 | -0.059 | -0.039 | 0.013 | 0.005 | – | -0.026 | – | – | – | 0.056
5 | PFN1 (UniProt I3L3D5) | 0.045 | -0.01 | – | – | – | 0.524 (active) | – | -0.15 | – | 0.015 | 0.157 | 0.058 | 0.028 | 0.062 | -0.062 | -0.051 | -0.19 | -0.195 | 0.066 | –
6 | PPME1 (UniProt Q9Y570) | – | – | 0.125 | -0.065 | – | – | -0.017 | – | – | – | -0.029 | -0.059 | – | – | 0.038 | 0.072 | -0.081 | 0.014 | 0.002 | –
7 | PRR4 (UniProt Q16378) | -0.033 | 0.181 | 0.215 | – | – | 0.291 | – | -0.34 | – | 0.252 | -0.396 | 0.126 | 0.075 | 0.026 | – | 0.412 | – | -0.011 | 0.047 | 0.08
8 | PIP5K1A (UniProt Q99755) | 0.077 | -0.043 | 0.027 | -0.074 | -0.168 | 0.03 | -0.043 | -0.013 | 0.093 | -0.034 | – | – | -0.121 | -0.024 | 0.07 | – | -0.062 | -0.023 | -0.117 | –
9 | PDIA4, A0A499FI48 | 0.336 | – | – | -0.003 | -0.063 | 1.32 (active) | -0.101 | -0.18 | -0.039 | -0.154 | – | – | – | – | – | – | – | – | – | –
10 | PNPLA4 (UniProt P41247) | 0.074 | 0.147 | – | -0.17 | -0.098 | 0.121 | 0.021 | -0.019 | 0.825 (active) | -0.138 | -0.076 | 0.125 | – | – | – | -0.011 | – | – | – | -0.148
11 | PIAS2 (UniProt O75928) | – | -0.092 | 0.006 | -0.002 | -0.045 | – | 0.075 | – | -0.007 | – | 0.006 | -0.041 | -0.021 | -0.091 | – | 0.048 | – | – | – | -0.348
12 | PCBP2 (UniProt F8VRH0) | -0.1 | 0.067 | -0.123 | – | 0.023 | -0.116 | – | -0.042 | -0.01 | 0.072 | – | – | 0.231 | 0.045 | – | – | – | 0.096 | -0.148 | –
13 | PUF60 isoform 2 (UniProt Q9UHX1) | 0.223 | 0.003 | 0.264 | – | 0.005 | 1.05 (active) | – | -0.09 | -0.058 | -0.09 | 0.039 | -0.12 | -0.076 | 0.044 | -0.003 | -0.161 | -0.006 | 0.038 | -0.038 | 0.108
14 | PPP1R14C (UniProt Q8TAE6) | -0.045 | -0.033 | – | -0.14 | – | -0.022 | 0.121 | 0.358 (active) | – | 0.336 | 0.064 | 0.014 | -0.044 | 0.032 | -0.025 | 0.08 | 0.041 | -0.04 | -0.044 | -0.002
15 | PPP1R12B isoform 6 (UniProt O60237) | – | 0.081 | 0.006 | 0.016 | -0.347 | – | 0.036 | – | 0.047 | – | -0.011 | 0.145 | – | – | 0.017 | -0.015 | 0.05 | 0.072 | -0.079 | -0.046
16 | PPT2, A0A140T9Y1 | – | – | – | – | – | – | – | – | – | – | – | – | -0.144 | 0.006 | – | – | – | – | – | –
17 | PFN3 (UniProt P60673) | -0.182 | – | – | – | -0.046 | -0.458 | – | 0.119 | 0.083 | 0.193 | 0.125 | -0.28 | -0.047 | 0.075 | – | 0.155 | – | 0.154 | -0.199 | -0.109
18 | POM121C (UniProt A8CG34) | -0.089 | 0.124 | 0.069 | – | – | 0.007 | – | 0.051 | – | -0.091 | – | – | – | – | 0.19 | – | 0.135 | -0.076 | 0.164 | –
19 | PHF14 (UniProt O94880) | – | 0.01 | – | 0.02 | – | – | 0.024 | – | – | – | -0.014 | 0.1 | 0.044 | -0.042 | -0.049 | -0.117 | -0.013 | -0.069 | 0.199 | -0.012
20 | PRG4 (UniProt Q92954) | -0.826 (active) | 0.103 | – | 0.204 | -0.118 | -1.36 (active) | 0.042 | 0.051 | 0.201 | 0.278 | – | – | -0.045 | -0.076 | -0.408 | – | -0.238 | 0.093 | -0.097 | –
21 | PPIC (UniProt P45877) | -0.031 | 0.089 | 0.024 | -0.052 | -0.131 | -0.078 | -0.095 | -0.042 | 0.086 | 0.079 | – | – | 0.004 | 0.103 | -0.003 | – | -0.061 | – | – | 0.077
22 | PHGDH, A0A286YFE1 | – | – | – | -0.19 | – | – | 0.244 | – | – | – | – | – | – | – | 0.114 | – | -0.313 | -0.114 | -0.214 | –
